Source: ChEMBL document CHEMBL3988442, “University of Dundee, Small-Polar-MMV Screening Library” (2021)
Among all 48,000 compounds or so, about 13,000 (27%) showed an effect of 50% or more. The list shows a part of the results.

The compounds below were run on Wolbachia pipientis (assay: Anti-Wolbachia Cell-Based Screen). Settings: 5 µM.
Assay type: functional
Set-up: scale not given: in the data most compounds retested in dose-response had high values

| SMILES | Percent Effect |
| --- | --- |
| CCn1ncc(CN2CCN(C(=O)Cn3cc(Br)c(C)n3)CC2)c1C | 124.7% |
| Cc1ccoc1C(=O)N1CCCN(Cc2cnn(C)c2)CC1 | 85.33% |
| CCC[C@H]1CN(c2nccc(NCC)n2)C[C@@H]1NS(=O)(=O)N(C)C | 9.452% |
| COCCNC(=O)NC1(c2ccccc2F)CC1 | 110% |
| COC(=O)CC(c1cnn(C)c1)c1oc(C)cc(=O)c1O (stereo unspecified) | 15.74% |
| CCN1Cc2nc(OC)c(CNC(=O)C3CCS(=O)(=O)CC3)cc2C1=O | 82.23% |
| O[C@@H]1CN(Cc2ccncc2)C[C@H]1Oc1ccccc1 | 125.9% |
| O=S(=O)(c1ccccc1)N1CCN(Cc2ccc(F)cc2Br)CC1 | 23.46% |
| CCOC(=O)[C@]12CCCN(Cc3nccs3)C[C@H]1CN(C(C)C)C2.O=C(O)C(F)(F)F.O=C(O)C(F)(F)F | -10.51% |
| CC(SCCNS(=O)(=O)c1cnn(C)c1)c1cccc(F)c1 (stereo unspecified) | 13.07% |
| Cc1cc(C2CCCN2C(=O)NCc2c(C)cc(C)[nH]c2=O)on1 (stereo unspecified) | 97.2% |
| Cc1cccc(C(=O)N2CCCSCC2CN2CCCC2)c1 (stereo unspecified) | 114.9% |
| CSc1ncc(C(=O)N2CCC(O)(CN3CCOCC3)C(C)(C)C2)cn1 (stereo unspecified) | -3.216% |
| Cc1cnc(C)c(-c2cc(O)c3c(c2)CN(c2ncccn2)CCO3)n1 | -18.62% |
| Cc1ccc(N2CCC3(CC2)CC(OCC(C)C)C3)nn1.O=C(O)C(F)(F)F | -76.25% |
| CCc1nc2ccccc2c(=O)n1CC1(O)CCN(C(=O)C2CC2)CC1.Cl | 111.9% |
| CC1(C)CNC(=O)c2nc(C3CCCN(C(=O)C4CC4)C3)[nH]c2C1 (stereo unspecified) | -1.543% |
| Cc1cccc(CN2CC3(CCN(S(=O)(=O)C4CC4)CC3)OCC2=O)n1.O=C(O)C(F)(F)F | 102.5% |
| O=C(O)C(F)(F)F.O=C(c1ccoc1)N1CCC2(CC1)COC(COc1ccccn1)C2 (stereo unspecified) | 19.26% |
| COCCN(Cc1ccoc1)C(=O)c1c(F)cccc1Cl | -1.026% |
| CCS(=O)(=O)c1nccn1-c1cccc(F)c1 | -14.2% |

| SMILES | Percent Effect |
| --- | --- |
| Cc1cc2n(n1)CC(CNCc1cnn(-c3ccccc3)c1)CN2 (stereo unspecified) | -14.73% |
| COC(=O)c1cccc(NC(=O)CN2CCN(S(C)(=O)=O)CC2)c1 | 0.7545% |
| Cc1cnc(CC2COCCN(Cc3nccn3C)C2)cn1 (stereo unspecified) | 117.2% |
| COc1ccc(C(=O)Nc2cccc(SC)c2)c(OC)n1 | 175.2% |
| CC(NC(=O)NCCNc1cccc(F)c1C#N)c1cccs1 (stereo unspecified) | 10.58% |
| O=C(O)C(F)(F)F.c1cncc(-c2ccc3c(c2)C2(CC3)CCN(c3nncs3)CC2)c1 | 7.623% |
| CCn1ncnc1CN1CCC(CNC(=O)c2cccc(C)n2)C1 (stereo unspecified) | 95.93% |
| CS(=O)(=O)CCOCCNc1ccc(Br)cn1 | -8.426% |
| c1ccc(-c2cc(CN3C[C@@H]4CC[C@H](C3)N(CC3CC3)C4)on2)cc1 | 2.507% |
| COc1cccc(C2CCCN2C(=O)c2cc3c(nc2OC)CCC3)c1 (stereo unspecified) | -14.5% |
| COCCN1CCCC(c2ncc(C(=O)N(C)C)c(C)n2)C1 (stereo unspecified) | 128.7% |
| Cc1cc(C)n(-c2ccc(C(C)NS(=O)(=O)CCCS(C)(=O)=O)cc2)n1 (stereo unspecified) | 5.826% |
| Cc1cnn(C2CN(CC(=O)NCC3(c4ccccc4)CC3)C2)c1 | -47.8% |
| COc1ccccc1OCC(=O)NS(=O)(=O)c1ccc(Cl)s1 | 123.5% |
| CC1CCCCN1C(=O)CCn1cnc2sccc2c1=O (stereo unspecified) | -3.502% |
| COCC(=O)NCc1cc(=O)n2c(n1)CN(Cc1ccoc1)CCC2 | 84.57% |
| CC(NC(C)(C)CN)c1ccccc1 (stereo unspecified) | -0.2011% |
| O=C(NCCc1nnc2n1CCCCC2)N1CCC2(CCCC2)CC1 | -8.228% |
| CCCc1noc(CN2CCCC2c2ccsc2)n1 (stereo unspecified) | 1.014% |
| O=C1OCCCN1Cc1nc(-c2ccncc2)no1 | 8.814% |
| COc1cccc(CCC2CCCN(C(C)=O)C2)c1 (stereo unspecified) | -117.1% |

| SMILES | Percent Effect |
| --- | --- |
| Cc1ccccc1CN1C[C@@H]2COC[C@]2(CNC(=O)C2CCC2)C1.O=C(O)C(F)(F)F | 116.7% |
| O=C(O)C(F)(F)F.O=C(O)C(F)(F)F.c1cc2c(cc1CN1CC[C@H]3CO[C@H](CN4CCCC4)[C@H]3C1)OCO2 | -12.98% |
| CCCc1nnc(NC2CCN(C3CCCC3)CC2)o1 | -6.832% |
| CN1CCOC(CNCc2nc(-c3ccccc3)cs2)C1 (stereo unspecified) | 5.622% |
| C=C(C)CN(CC)Cc1nc(CC)no1 | 1.944% |
| CCc1csc(CCNC(=O)CC2CCN(C(C)C)CC2)n1 | 8.427% |
| CCN1CCC(CNC(=O)Nc2cnn(CC(N)=O)c2)C1 (stereo unspecified) | -9.388% |
| Cc1ccc(CNC(=O)c2nc3c(n2C)CCN(c2ncccn2)C3)o1 | 77.66% |
| Cc1cc(C)nc(NC2CCc3nc(C)nn3C2)n1 (stereo unspecified) | 12.23% |
| O=c1oc(-c2ccc(F)cc2)nn1CCS(=O)(=O)c1ccccc1 | 3.372% |
| CCOCc1ccccc1NC(=O)NC1CCN(C(=O)OCC)CC1 | 14.37% |
| COCC(NC(=O)NCc1cccc(C#N)c1)c1ccco1 (stereo unspecified) | -16.03% |
| O=C(O)C(F)(F)F.O=C1CCCN1CC1CN(CC2CCOCC2)Cc2nccn2C1 (stereo unspecified) | -5.52% |
| Cc1nccc(CNC(=O)CCc2c(C)nc3cc(O)nn3c2C)n1 | 98.09% |
| CC(C)NS(=O)(=O)c1cc(C(=O)O)cc(-n2cc3c(n2)CCC3)c1 | -3.943% |
| Cc1ccc(S(=O)(=O)N2CCC3(CC(C(=O)NCC4CC4)=NO3)C2)cc1 (stereo unspecified) | -17.63% |
| CCc1cnc(CN(C(C)=O)C2CCN(CCc3ccccn3)C2)o1 (stereo unspecified) | 119.1% |
| CN(C)c1cc(C(=O)NCC2(c3cccc(F)c3)CCOCC2)ccn1 | -10.3% |
| O=C(c1ccc2c(c1)CCC2)N1CCn2ncnc2C1 | 98.73% |
